Unmarked numbers belong to inactive results. Records with an inconclusive call do not appear. Active and inactive are the calls of the source. Unless noted, calls come from the whole dose curve; as a rule, active = well fitted curve in either direction with a large enough effect (not every such curve was filed as active); inconclusive = small, poorly fitted or top-dose-only effect, or another doubt; inactive = flat fitted curve, though single readings scatter.

The values below come from PubChem BioAssay (NCATS).

Test [1] is described as follows: AP1 Signaling Pathway (AID 357).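 Note: ME-180 reporter cells stimulated with EGF at its EC50 level; % is set by controls: 0 for no effect and ±100 for the full control effect.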 Conditions: ME-180 AP-1-bla reporter, EGF-induced, beta-lactamase ratio, 5 h; at 7.69 µM (top of the series) unless noted. The essentials:
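First, ME-180 AP-1-bla cells were cultured overnight at 37 °C in low-serum Opti-MEM. Next, titrated compounds with EC50 EGF were incubated 5 hours. Finally, CCF4 was added for 2.5 hours and the 460/530 nm ratio recorded.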

Test [2] concerns the target Cytochrome P450 1A2 (Homo sapiens) (UniProt P05177). Kind of test: p450-cyp1a2 (AID 410; calls by dose curve; note: potency is the fitted concentration of half-maximal effect). The essentials: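 Read-out is luminescence from luciferin produced by CYP1A2 demethylation of Luciferin-ME (100uM, at Km). Detection reagent stopped the 60 min NADPH-dependent reaction; signals were normalized to 57 uM furafylline.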
Test [3] can be described thus: NFAT Signaling Pathway (AID 444).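 Note: carbachol stimulus at about its EC50 of 1 µM final; % is set by controls: 0 for no effect and ±100 for the full control effect.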 As to conditions: Jurkat NFAT-bla M1, carbachol, beta-lactamase ratio, 5 h; at 7.69 µM (top of the series) unless noted. In outline: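 Jurkat cells with NFAT-driven β-lactamase reporter and co-expressed M1 receptor, stimulated with carbachol (final 1 uM, ~EC50), compound titration, 5 h at 37 °C. CCF4 loaded 1 h at RT; 460/530 nm ratio gave %activity and AC50.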

The nature of test [4]: Stat Signaling Pathway (AID 446).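 Note: ME-180 cervical cancer cells given 40 pM IL-6 alongside compound; SIE-controlled beta-lactamase reporter measured as 460/530 nm FRET emission ratio; % is set by controls: 0 for no effect and ±100 for the full control effect.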 As to conditions: ME-180 SIE beta-lactamase reporter, IL-6 stimulated, 5 h; at 7.69 µM (top of the series) unless noted. The essentials:
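Normalization used AC90 stimulation (300 pM IL-6) and AC90 inhibition (125 nM pan-JAK inhibitor at 40 pM IL-6). The underlying signal is SIE-driven beta-lactamase in ME-180 cells after 5 h IL-6 exposure with compound.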

For test [5], the target named is Glucocorticoid receptor (Homo sapiens) (UniProt P04150). The test is described as follows: GR-EFC Redistribution (AID 451; calls by dose curve; note: potency is the fitted concentration of half-maximal effect). Conditions: CHO-K1 GR-EFC translocation, beta-gal luminescence, 2 h. The essentials: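 CHO-K1 cells expressing nuclear EA and GR-ED fragments of b-gal; compounds titrated up to 46 uM final, 2 h at 37 C. GR nuclear translocation read as complemented b-gal luminescence after 1 h RT detection.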

In test [6] the target is Mitogen-activated protein kinase 10 (Mus musculus) (UniProt Q61831). Kind of test: JNK3 AlphaScreen Assay (AID 530).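 Note: kinase came from lysate of stimulated human HepG2 cells; signal reports phosphorylation of biotinylated GST-cJun 1-79 at Ser73 with 10 µM ATP; % is set by controls: 0 for no effect and ±100 for the full control effect.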 In outline: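 HepG2 lysate (IL-1b/TNFa pre-activated) + biotin-GST-cJun 1-79 + anti-pSer73 cJun; cpd titration, 15 min RT; ATP 10 uM start; Tris pH 7.6, MgCl2, DTT, vanadate; beads in EDTA buffer; AlphaScreen.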
For orientation: Alpha assays give light when donor and acceptor beads are brought close together.

The target in test [7] is 3',5'-cyclic-AMP phosphodiesterase 4B (Homo sapiens) (UniProt Q07343). Kind of test: qHTS Assay for Inhibitors of PDE-IV (AID 607; active = well fitted activation curve with a large enough effect in the main read-out, with a control signal flat, not every such curve was filed as active; note: % of control where 0% means no effect). In outline: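 HEK293 ACTOne cells with CNG channel (1000/well), endogenous PDE4; membrane potential dye, compounds up to 22.9 uM final. Fluorescence Ex 535/Em 590; RO 20-1724 (100 uM final) as reference.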
Background: Quantitative high-throughput screening tests each substance at several concentrations.

In test [8] the target is Cytochrome P450 3A4 (Homo sapiens) (UniProt P08684). The test is described as follows: qHTS Assay for Inhibitors and Substrates of Cytochrome P450 3A4 (AID 884; active = well fitted curve in the direction sought with a large enough effect; an effect the other way counts as inactive or inconclusive; note: % is set by controls: 0 for no effect and ±100 for the full control effect; nearly all actives have a fitted effect of over 50% in size). In outline:
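Luminescent readout of luciferin produced by CYP3A4 (20 nM) dealkylation of Luciferin-PPXE, 25 uM (its KM). NADPH-driven reaction ran 60 min at RT after 10 min compound preincubation; data scaled to 57 uM ketoconazole as 100% inhibition.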

Test [9] has the same target. The test is described as follows: qHTS Assay for Activators of Cytochrome P450 3A4 (AID 885; active = well fitted curve in the direction sought with a large enough effect; an effect the other way counts as inactive or inconclusive; note: potency is the fitted concentration of half-maximal effect; nearly all actives have a fitted effect of over 65% in size). In outline:
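Human CYP3A4 dealkylates Luciferin-PPXE to luciferin, which luciferase detection converts to light. Substrate was at its KM (25uM), buffer 200mM KPO4, reaction 60 min at RT.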

Test [10] is described as follows: Primary qHTS for small molecule stabilizers of the endoplasmic reticulum resident proteome: Secreted ER Calcium Modulated Protein (SERCaMP) assay (AID 1508630; active = well fitted curve in the direction sought with a large enough effect; an effect the other way counts as inactive or inconclusive; note: % is set by controls: 0 for no effect and ±100 for the full control effect). The essentials: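 The SH-SY5Y reporter protocol was run at 3 concentrations up to 38.3 uM (primary) or 11 concentrations (follow-up): 16 h compound, 100 nM thapsigargin for 4 h, then extracellular luciferase luminescence.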

For test [11], the target named is Glucocorticoid receptor (Homo sapiens) (UniProt P04150). Kind of test: GR-GFP Redistribution (AID 450;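 active = compounds whose dose series gives a full or clear partial fitted curve of increased nuclear translocation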; note: potency is the fitted concentration of half-maximal effect). Conditions: U2OS GR-GFP nuclear translocation, laser cytometry, 2 h.
Test [12] has as its target Lysosomal acid glucosylceramidase (Homo sapiens) (UniProt P04062). Kind of test: Glucocerebrosidase-p2 (AID 348; in the data active = potency below about 10 µM; note: potency is the fitted concentration of half-maximal effect). As to conditions: purified GBA, blue fluorogenic substrate, 40 min. In outline: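 Normal human glucocerebrosidase (0.2 nM) with blue fluorogenic substrate (80 uM final) in citrate/phosphate pH 5.9 with 10mM sodium taurocholate, 0.01% tween-20; 40 min RT, NaOH/glycine stop; fluorescence Ex 365/Em 440; AC50 from a titration from 0.6 nM upwards.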

Test [13] can be described thus: qHTS Assay for Identification of Small Molecule Agonists for Hypoxia Response Element Signaling Pathway (AID 914; active = well fitted activation curve with a large enough effect in the signal ratio, with a control signal flat, not every such curve was filed as active; the % refers to the signal ratio; note: potency is the fitted concentration of half-maximal effect). Conditions: ME-180 (cervical carcinoma) HRE-bla reporter, beta-lactamase ratio, CoCl2, 17 h; activation: active compounds read high. The essentials: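 Positive modulation of EC50 CoCl2-induced hypoxia response element signaling is measured in ME-180 cells with a beta-lactamase reporter. Compounds are titrated, incubation runs 17 hours, and %Activity derives from the blue/green ratio.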

In test [14] the target is Cytochrome P450 2C19 (Homo sapiens) (UniProt P33261). The test is described as follows: qHTS Assay for Inhibitors and Substrates of Cytochrome P450 2C19 (AID 899; active = well fitted curve in the direction sought with a large enough effect; an effect the other way counts as inactive or inconclusive; note: potency is the fitted concentration of half-maximal effect; nearly all actives have a fitted effect of over 60% in size). The essentials: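 Luminescent read-out of luciferin formed from Luciferin-H EGE (10uM, equal to KM). Enzyme 5nM in 50mM KPO4; compound added, 10 min at 37C, then NADPH regenerating system for 60 min at 37C. Full inhibition defined by 57uM ketoconazole.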

Test [15] has as its target Ubiquitin carboxyl-terminal hydrolase 1 (Homo sapiens) (UniProt O94782). Kind of test: Inhibitors of USP1/UAF1: Pilot qHTS (AID 504865; active = well fitted curve in the direction sought with a large enough effect; an effect the other way counts as inactive or inconclusive;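 note: rhodamine fluorescence freed from ubiquitin-rhodamine substrate followed over time; top concentration of the series differs between compounds; % is set by controls: 0 for no effect and ±100 for the full control effect; nearly all actives have a fitted effect of over 35% in size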). In outline: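 Kinetic fluorescence assay: 1nM USP1/UAF1, 15 min compound preincubation, then 150nM Ub-Rho; 480/540 nm.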

Lysosomal acid glucosylceramidase (Homo sapiens), sequence (P04062 whole entry, looked up): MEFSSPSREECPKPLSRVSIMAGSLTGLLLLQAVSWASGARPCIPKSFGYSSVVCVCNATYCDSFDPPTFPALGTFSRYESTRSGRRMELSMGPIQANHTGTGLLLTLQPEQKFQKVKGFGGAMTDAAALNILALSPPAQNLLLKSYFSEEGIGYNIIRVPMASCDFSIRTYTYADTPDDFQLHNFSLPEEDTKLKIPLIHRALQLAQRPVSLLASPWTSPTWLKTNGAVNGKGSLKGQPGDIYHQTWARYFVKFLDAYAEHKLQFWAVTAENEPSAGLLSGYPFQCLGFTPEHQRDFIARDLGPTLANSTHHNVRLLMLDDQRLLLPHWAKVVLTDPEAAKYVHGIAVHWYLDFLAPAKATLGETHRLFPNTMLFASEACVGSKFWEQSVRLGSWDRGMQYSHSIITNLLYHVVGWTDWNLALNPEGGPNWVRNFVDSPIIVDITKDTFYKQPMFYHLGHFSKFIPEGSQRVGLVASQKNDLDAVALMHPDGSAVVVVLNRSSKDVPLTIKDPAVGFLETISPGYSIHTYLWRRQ
Glucocorticoid receptor (Homo sapiens), sequence (P04150 whole entry, looked up, the tested form may be a part): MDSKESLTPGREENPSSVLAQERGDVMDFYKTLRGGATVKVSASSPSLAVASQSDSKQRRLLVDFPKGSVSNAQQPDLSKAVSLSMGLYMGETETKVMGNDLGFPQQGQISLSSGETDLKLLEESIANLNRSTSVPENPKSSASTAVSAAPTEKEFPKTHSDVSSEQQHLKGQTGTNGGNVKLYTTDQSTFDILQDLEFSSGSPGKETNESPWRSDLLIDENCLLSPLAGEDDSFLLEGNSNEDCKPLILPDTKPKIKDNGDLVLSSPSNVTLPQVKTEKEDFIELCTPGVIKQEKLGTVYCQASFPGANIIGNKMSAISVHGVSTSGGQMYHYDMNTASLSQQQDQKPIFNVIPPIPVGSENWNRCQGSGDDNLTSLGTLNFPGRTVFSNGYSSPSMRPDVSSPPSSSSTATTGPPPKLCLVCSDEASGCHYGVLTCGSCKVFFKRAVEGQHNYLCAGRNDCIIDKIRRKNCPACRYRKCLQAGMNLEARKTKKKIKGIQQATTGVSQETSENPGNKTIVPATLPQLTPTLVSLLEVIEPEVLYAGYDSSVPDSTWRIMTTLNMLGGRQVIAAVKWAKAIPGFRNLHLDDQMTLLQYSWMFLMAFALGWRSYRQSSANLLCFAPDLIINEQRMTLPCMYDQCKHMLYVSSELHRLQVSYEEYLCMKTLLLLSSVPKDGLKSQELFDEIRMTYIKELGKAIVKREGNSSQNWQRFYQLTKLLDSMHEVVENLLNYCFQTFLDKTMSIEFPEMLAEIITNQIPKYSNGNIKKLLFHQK
3',5'-cyclic-AMP phosphodiesterase 4B (Homo sapiens), sequence (Q07343 whole entry, looked up): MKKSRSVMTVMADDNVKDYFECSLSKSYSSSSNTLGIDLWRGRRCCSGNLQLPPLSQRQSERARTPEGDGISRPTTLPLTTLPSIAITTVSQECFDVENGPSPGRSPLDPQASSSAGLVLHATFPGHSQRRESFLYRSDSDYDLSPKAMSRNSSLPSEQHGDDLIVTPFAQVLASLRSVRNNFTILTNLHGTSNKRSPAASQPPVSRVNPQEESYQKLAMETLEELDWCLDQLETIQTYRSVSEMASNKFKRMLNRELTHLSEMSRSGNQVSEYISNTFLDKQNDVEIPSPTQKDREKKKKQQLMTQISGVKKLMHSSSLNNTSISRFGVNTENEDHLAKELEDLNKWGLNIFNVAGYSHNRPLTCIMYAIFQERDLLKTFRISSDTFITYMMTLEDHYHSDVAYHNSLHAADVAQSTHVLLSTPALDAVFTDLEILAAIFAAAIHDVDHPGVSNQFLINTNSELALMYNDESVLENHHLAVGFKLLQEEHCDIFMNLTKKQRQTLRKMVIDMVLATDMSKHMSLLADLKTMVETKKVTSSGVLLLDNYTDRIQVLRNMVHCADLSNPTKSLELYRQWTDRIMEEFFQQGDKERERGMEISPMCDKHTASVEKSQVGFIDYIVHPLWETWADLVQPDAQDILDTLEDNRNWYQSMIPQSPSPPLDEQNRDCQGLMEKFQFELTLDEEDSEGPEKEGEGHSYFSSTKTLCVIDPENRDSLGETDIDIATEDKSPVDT
Cytochrome P450 1A2 (Homo sapiens), sequence (P05177 whole entry, looked up): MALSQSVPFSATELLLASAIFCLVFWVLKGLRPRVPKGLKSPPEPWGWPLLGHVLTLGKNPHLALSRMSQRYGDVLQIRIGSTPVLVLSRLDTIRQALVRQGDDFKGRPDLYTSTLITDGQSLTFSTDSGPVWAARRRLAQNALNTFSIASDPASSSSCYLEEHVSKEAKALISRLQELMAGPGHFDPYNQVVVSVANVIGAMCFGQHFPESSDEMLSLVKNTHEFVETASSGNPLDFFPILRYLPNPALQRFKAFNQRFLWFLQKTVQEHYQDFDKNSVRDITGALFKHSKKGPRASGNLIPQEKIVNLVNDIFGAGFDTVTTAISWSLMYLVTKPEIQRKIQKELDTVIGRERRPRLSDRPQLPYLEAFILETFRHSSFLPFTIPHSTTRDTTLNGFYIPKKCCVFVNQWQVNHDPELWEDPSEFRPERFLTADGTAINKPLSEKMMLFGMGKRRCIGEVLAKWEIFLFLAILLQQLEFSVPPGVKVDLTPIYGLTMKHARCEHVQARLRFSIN
Cytochrome P450 3A4 (Homo sapiens), sequence (P08684 whole entry, looked up): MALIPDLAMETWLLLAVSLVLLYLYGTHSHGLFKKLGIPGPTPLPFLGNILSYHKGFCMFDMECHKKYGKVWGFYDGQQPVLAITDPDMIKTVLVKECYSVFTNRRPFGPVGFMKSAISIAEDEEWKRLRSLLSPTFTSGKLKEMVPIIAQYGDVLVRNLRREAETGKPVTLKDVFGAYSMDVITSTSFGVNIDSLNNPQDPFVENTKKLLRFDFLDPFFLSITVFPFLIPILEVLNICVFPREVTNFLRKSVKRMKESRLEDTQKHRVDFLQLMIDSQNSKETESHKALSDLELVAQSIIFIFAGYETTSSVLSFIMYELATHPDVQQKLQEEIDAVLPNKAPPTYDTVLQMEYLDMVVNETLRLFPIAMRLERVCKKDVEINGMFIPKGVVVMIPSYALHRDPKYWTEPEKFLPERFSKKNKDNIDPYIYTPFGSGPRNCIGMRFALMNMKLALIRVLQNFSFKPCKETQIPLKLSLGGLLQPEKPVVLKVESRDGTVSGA
Ubiquitin carboxyl-terminal hydrolase 1 (Homo sapiens), sequence (O94782 whole entry, looked up): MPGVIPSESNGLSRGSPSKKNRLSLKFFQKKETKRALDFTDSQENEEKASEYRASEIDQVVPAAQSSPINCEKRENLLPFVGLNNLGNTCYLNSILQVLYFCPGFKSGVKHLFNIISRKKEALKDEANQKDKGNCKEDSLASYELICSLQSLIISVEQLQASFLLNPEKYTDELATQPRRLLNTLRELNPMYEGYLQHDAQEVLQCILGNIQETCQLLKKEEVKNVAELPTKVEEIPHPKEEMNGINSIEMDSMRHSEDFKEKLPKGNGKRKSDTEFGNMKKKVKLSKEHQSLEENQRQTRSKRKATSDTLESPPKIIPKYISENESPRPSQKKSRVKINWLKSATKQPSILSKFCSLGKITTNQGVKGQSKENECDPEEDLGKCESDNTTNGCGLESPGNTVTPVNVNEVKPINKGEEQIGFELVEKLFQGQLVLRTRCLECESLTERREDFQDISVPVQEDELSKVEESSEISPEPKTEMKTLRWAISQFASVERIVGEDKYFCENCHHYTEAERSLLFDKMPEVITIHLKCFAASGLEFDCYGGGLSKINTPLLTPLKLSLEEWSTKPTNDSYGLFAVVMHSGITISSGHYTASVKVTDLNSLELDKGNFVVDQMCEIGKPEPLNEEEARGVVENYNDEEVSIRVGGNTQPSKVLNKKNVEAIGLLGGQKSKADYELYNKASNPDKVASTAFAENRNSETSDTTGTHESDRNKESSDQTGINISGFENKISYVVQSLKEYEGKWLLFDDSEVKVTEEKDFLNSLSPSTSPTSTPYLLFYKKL
Cytochrome P450 2C19 (Homo sapiens), sequence (P33261 whole entry, looked up): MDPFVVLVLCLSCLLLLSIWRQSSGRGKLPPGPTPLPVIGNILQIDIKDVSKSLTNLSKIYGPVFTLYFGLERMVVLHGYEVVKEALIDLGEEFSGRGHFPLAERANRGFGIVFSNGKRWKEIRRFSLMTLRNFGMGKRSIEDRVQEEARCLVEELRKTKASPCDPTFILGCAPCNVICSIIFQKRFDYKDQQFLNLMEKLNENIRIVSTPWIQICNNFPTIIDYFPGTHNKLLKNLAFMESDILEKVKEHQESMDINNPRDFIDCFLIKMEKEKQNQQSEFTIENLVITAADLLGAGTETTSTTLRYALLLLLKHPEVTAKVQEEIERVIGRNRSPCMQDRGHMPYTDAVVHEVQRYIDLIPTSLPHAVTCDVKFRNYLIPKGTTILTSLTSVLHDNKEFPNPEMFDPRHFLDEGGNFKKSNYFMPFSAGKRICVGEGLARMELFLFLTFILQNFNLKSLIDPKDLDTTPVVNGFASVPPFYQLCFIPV

On to `COc1ccc(NC(=O)N2CCC3(CC2)CCN(C(=O)c2cccc(F)c2)CC3)cc1`, for which the activity change, negative = inhibition in test [1] is -4.05%; in [3], 8.11%. Also, the Potency result in [2], in test [6], in test [7] and in [8] was “inactive” each time. The activity, negative = inhibition in test [4] was 0.897%. Further, the figures for the Potency in [5] and in [9] were over 46 µM and 12.6 µM (active), respectively. Besides, the outcome in test [10] was inactive.
`O=c1c(-c2ccc(Cl)cc2)nc2cnc(N3CCOCC3)nc2n1C1CC1`: the activity change, negative = inhibition was 6.61% in test [1] and -4.43% in test [3]. Also, the figures for the Potency in test [2], in test [11] and in [5] were 1.26 µM (active), over 9.22 µM and over 46 µM, respectively. The activity, negative = inhibition in [4] is 26.7%. The Potency entry in test [6] and in [7] was “inactive” in each case. In test [10], the result was inactive.
As to `COc1cccc(Cn2c(=O)c(C)nc3cnc(OCc4ccccc4)nc32)c1`, the values for the Potency in test [12], in test [11] and in test [5] were over 11.4 µM, over 9.22 µM and over 46 µM, respectively. The activity change, negative = inhibition in [3] is -16.9%. In addition, in test [4], the activity, negative = inhibition was -3.44%. For the same compound, the Potency result in test [6] was “inactive”. The result in test [10] was inactive.
Regarding `COCCn1c(=O)c(-c2cccs2)nc2cnc(Oc3cccc(Cl)c3)nc21`, the Potency in test [12] was over 11.4 µM; in test [11], over 9.22 µM; in [5] it was over 46 µM; in test [13], 3.16 µM (active). Moreover, in test [7], the Potency entry is “inactive”. For the same compound, the outcome in [10] was inactive.
For the compound `O=C(Nc1cccc(F)c1)N1CCCC2(CCN(C(=O)c3cccc(F)c3)CC2)C1`, the Potency in test [12] is over 11.4 µM; in test [5], over 46 µM. In addition, in test [4], the activity, negative = inhibition is -9.43%. For the same compound, the Potency entry in [6] was “inactive”. In test [10], the outcome was inactive.
Turning to `COc1ccc(Oc2ncc3nc(-c4ccccc4)c(=O)n(Cc4cccs4)c3n2)cc1`, the values for the activity change, negative = inhibition in test [1] and in [3] were -8.46% and -1.01%, respectively. For the same compound, the activity, negative = inhibition in [4] was -3.78%. For the same compound, the Potency in [11] is over 9.22 µM; in [5], over 46 µM. Further, the Potency result in test [6] and in test [7] was “inactive” in each case. Further, the result in test [10] was inactive.
Consider `FC(F)(F)c1ccccc1-c1cc(NCc2cccs2)ncn1`, for which the results for the activity change, negative = inhibition in [1] and in [3] were -3.47% and -14.8%, respectively. The Potency in test [2] was 3.98 µM (active); in test [11], over 46 µM; in test [5] it was over 46 µM; in [14], 0.794 µM (active). The activity, negative = inhibition in [4] was 5.97%. The Potency result in [6], in test [7] and in test [15] was “inactive” in each case. In addition, the result in [10] was inactive.
On to `O=c1c(-c2ccc(Cl)cc2)nc2cncnc2n1Cc1ccc(F)cc1`, for which the Potency in [12] was over 11.4 µM; in test [11] it was over 9.22 µM; in test [5], over 46 µM. Also, the activity change, negative = inhibition in test [3] was 5.72%. Also, in test [4], the activity, negative = inhibition was -2.95%. The Potency result in [6] and in [7] was “inactive” throughout. For the same compound, the outcome in test [10] was inactive.
